JMJD2A Tudor inh: qHTS Assay for Inhibitors of JMJD2A-Tudor Domain. actives 4.4% (n = 390,000). Potency, µM (doses to about 114 µM), usual class: inhibitors. AlphaScreen JMJD2A-Tudor / H3K4me3 peptide binding. AID 504339, 2011. Lysine-specific demethylase 4A (Homo sapiens), O75164; further: nearly all actives have a fitted effect of over 50% in size
Target sequence (O75164 whole entry, looked up, the tested form may be a part): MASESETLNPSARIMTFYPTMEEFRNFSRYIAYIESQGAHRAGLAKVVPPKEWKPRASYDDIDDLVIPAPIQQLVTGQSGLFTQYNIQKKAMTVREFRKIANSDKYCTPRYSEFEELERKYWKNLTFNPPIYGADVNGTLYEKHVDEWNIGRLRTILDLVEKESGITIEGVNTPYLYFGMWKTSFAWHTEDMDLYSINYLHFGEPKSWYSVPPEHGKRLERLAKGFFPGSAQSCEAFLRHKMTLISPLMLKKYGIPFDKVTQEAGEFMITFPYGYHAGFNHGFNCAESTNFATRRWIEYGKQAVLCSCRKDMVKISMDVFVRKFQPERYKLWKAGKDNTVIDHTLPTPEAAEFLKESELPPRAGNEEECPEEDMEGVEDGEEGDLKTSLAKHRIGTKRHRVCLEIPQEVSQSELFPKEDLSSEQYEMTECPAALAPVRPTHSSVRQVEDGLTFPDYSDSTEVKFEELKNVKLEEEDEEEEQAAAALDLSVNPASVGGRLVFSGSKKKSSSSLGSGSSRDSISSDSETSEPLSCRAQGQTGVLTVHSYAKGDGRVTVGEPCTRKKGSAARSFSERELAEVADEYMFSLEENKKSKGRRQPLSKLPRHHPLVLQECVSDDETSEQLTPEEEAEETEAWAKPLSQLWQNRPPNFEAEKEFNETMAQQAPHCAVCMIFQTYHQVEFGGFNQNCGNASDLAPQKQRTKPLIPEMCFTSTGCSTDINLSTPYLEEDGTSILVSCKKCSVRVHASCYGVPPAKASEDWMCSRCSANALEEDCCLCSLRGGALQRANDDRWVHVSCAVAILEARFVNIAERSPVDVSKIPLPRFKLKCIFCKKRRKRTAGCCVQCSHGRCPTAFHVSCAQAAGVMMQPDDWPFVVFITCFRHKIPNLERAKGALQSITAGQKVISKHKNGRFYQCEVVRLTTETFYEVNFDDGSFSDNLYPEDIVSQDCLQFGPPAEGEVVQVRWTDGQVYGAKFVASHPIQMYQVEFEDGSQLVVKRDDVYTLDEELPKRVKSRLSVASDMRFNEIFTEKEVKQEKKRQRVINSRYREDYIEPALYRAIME
G9a block: qHTS Assay for Inhibitors of Histone Lysine Methyltransferase G9a | G9a H3K9 monomethylation, AlphaScreen, 2 h | actives 8.8% (n = 350,000) | AID 504332, 2011 | Histone-lysine N-methyltransferase EHMT2 (Homo sapiens), Q96KQ7 | Potency, µM (titrated, usually from 102 µM), usual class: inhibitors; further: nearly all actives have a fitted effect of over 75% in size
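G9a (20 nM) preincubated 15 min RT with compounds, then 500 nM biotinylated H3K9 peptide and 20 uM SAM added; 2 h RT reaction. Monomethyl-H3K9 product detected by AlphaScreen with anti-H3K9me1 antibody, streptavidin donor and anti-rabbit IgG acceptor beads.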
BAZ2B block: qHTS Assay for Inhibitors of BAZ2B; Bromodomain adjacent to zinc finger domain protein 2B (Homo sapiens), Q9UIF8; AlphaScreen BAZ2B-H3K14Ac peptide displacement; Potency, µM (titrated, usually from 114 µM), actives largely listed as inhibitors; actives 4.4% (n = 360,000); further: nearly all actives have a fitted effect of over 60% in size
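BAZ2B 50 nM plus b-H3(5-23)K14Ac 50 nM, PBS pH 7.4/0.01% Tween-20, 30 min RT; compound added (max 110 uM), 30 min RT; streptavidin donor/Ni-chelate acceptor beads 10 ug/mL final, 20 min dark; AlphaScreen read.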
L3MBTL1 inh: qHTS Assay for the Inhibitors of L3MBTL1; actives 0.66% (n = 230,000); Potency, µM (titrated, usually from 57.1 µM), usual class: inhibitors; AlphaScreen L3MBTL1–H3K9me1 peptide binding; Lethal(3)malignant brain tumor-like protein 1 (Homo sapiens), Q9Y468; further: nearly all actives have a fitted effect of over 60% in size
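Displacement of a biotinylated histone H3(1-15) peptide monomethylated at Lys9 (75 nM) from L3MBTL1 (50 nM) was measured by AlphaScreen after a 30 min room-temperature compound incubation; cefsulodin titration served as intraplate control.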
Sfp PPTase inh: qHTS Assay for Inhibitors of Bacillus subtilis Sfp phosphopantetheinyl transferase (PPTase); Biochemical Sfp PPTase activity, qHTS; Potency, µM, usual class: inhibitors; actives 3.5% (n = 310,000); AID 1490, 2009;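 further: the enzyme is Sfp with the accession as filed and its product quenches rhodamine fluorescence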
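Buffer: 50 mM Hepes-Na pH 7.6, 10 mM MgCl2, 0.01% Nonidet P-40, 0.01% BSA. Enzyme 15 nM, pre-exposed to compound 15 min; substrates then added and fluorescence change tracked over 30 min.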
HP1b binding inh: HTS for Inhibitors of HP1-beta Chromodomain Interactions with Methylated Histone Tails | actives 0.56% (n = 390,000) | AlphaScreen HP1-beta / biotin-H3K9me3 peptide binding | Chromobox protein homolog 1 (Homo sapiens), P83916 | AID 540317, 2011 | Potency, µM (top dose mostly 114 µM), usual class: inhibitors; further: nearly all actives have a fitted effect of over 70% in size
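Compound inhibition of the preformed complex between 50 nM HP1-beta and 50 nM biotinylated H3K9me3 peptide was read by AlphaScreen. Buffer was PBS pH 7.4 with 0.01% Tween-20. Incubations ran 30 min at room temperature, with 10 ug/mL donor/acceptor beads.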
Hits are given with their value; n = inactive; u = inconclusive; x = no result given; ! = a repeat was not active; [ ] = another dose, or the depositor's remark. A selection: hits, their analogues and other compounds. The true share with any hit is near 12%. The call rests on the fitted dose curve; in most records, active means well fitted curve in the direction sought with a large enough effect; inconclusive means small, poorly fitted or top-dose-only effect, or another doubt; inactive means no such curve, though single readings can be large; an effect the other way counts as inactive or inconclusive.

SMILES	JMJD2A Tudor inh	G9a block	BAZ2B block	L3MBTL1 inh	Sfp PPTase inh	HP1b binding inh
O=C(c1cc2n(n1)C(C(F)(F)F)CC(c1ccco1)N2)N1CCc2ccccc2C1 (stereo not drawn)	n	u	u	n[11.4 µM]	n	n
Cc1cc(C)n(CC(O)CN2c3ccccc3Sc3ccccc32)n1 (stereo not drawn)	31.6µM	u	50.1µM	n	n	n
COc1ccc(OC)c(NC(=O)Cn2nc3c(cc2=O)CCCC3)c1	n	n	n	x	x	n
C=CC1=C2C=C(C3CC3)N(CCN3CCOCC3)C=C2C(=O)C(C)(OC(=O)c2ccco2)C1=O (stereo not drawn)	x	x	x	x	n	x
Nc1nc(-c2ccc3c(c2)CCCC3)cs1	u	18µM	45µM	n	n	n
CC(C)c1nnc(SCC(=O)NCCC2=CCCCC2)n1N	n	8.9µM	n	x	u	u
C/C(=N\N1CCN(c2ccc(Cl)cc2)CC1)c1cccc([N+](=O)[O-])c1	u	22µM	u	n[11.4 µM]	n	n
COCCn1c(C)cc(/C=C(\C#N)C(=O)OCC(=O)Nc2ccc(S(N)(=O)=O)cc2)c1C	n	40µM	n	n	x	n
Cc1ccc2[nH]c(C)c(CCNC(=O)c3cc4cc(Br)ccc4oc3=O)c2c1	n	n	u	x	x	n
CCOc1ccc2[nH]cc(S(=O)(=O)c3ccc(Cl)cc3)c(=O)c2c1	n	71µM	u	x	n	n
O=C(C1CCCN(c2nnc(-n3cccc3)s2)C1)N1CCN(c2ccccc2)CC1 (stereo not drawn)	u	50µM	u	x	n	n
CCN(CC)S(=O)(=O)c1cccc(-c2nnc(SCC(=O)NCCC3=CCCCC3)n2N)c1	n	n	n	n	n	n
Cc1ccc(-c2nc(NC(=O)CSc3cc(C)c4ccccc4n3)ns2)cc1	u	35µM	10µM!	n	n	n
COc1ccc(NC(=O)CC(c2ccccc2)c2ccco2)cc1 (stereo not drawn)	n	u	n	n	44.7µM	n
OC(COc1ccc2ccccc2c1Br)Cn1cnc(-c2ccccc2)c1 (stereo not drawn)	u	u	u	x	n	n
Cc1ccsc1CN1CCC(C(=O)NCc2ccccc2Cl)CC1	7.94µM	10µM	n	n	u	u
CC(C)NCCCCOc1cccc(Br)c1	35.5µM	28.2µM	50.1µM	n	n	n
O=C(NNc1ccccc1[N+](=O)[O-])Nc1ccc(F)cc1	n	3.5µM	n	n	n	n
CC(C)(C)NC(=O)NC(=O)CSc1ccc(S(=O)(=O)N2CCOCC2)cn1	79µM	5.6µM	n	n	x	n
CSc1ccc(CCNC(=O)C2=C(C)C(=O)OC23CCCCC3)cc1	n	n	n	x	x	n
O=C(Nc1ccc(Oc2ccccc2)cc1)C1CCCO1 (stereo not drawn)	100µM	n	n	n	n	n
CN(C)c1ccc(C(CNC(=O)c2ccccc2C(F)(F)F)N2CCOCC2)cc1 (stereo not drawn)	n	n	n	x	x	n
Cc1cc(Br)ccc1NC(=O)CN(C)C(=O)c1cc([N+](=O)[O-])ccc1N1CCOCC1	n	3.5µM	n	n	x	n
Cc1ccc(S(=O)(=O)N2C(=O)C(C)SC2=Nc2ccccc2)cc1 (stereo not drawn)	n	n	n	n	n	n
COc1ccc(N2CCN(C(=O)c3cccc(F)c3)CC2)c([N+](=O)[O-])c1	u	n	u	n	n	n
SMILES	JMJD2A Tudor inh	G9a block	BAZ2B block	L3MBTL1 inh	Sfp PPTase inh	HP1b binding inh
CCCn1c(N)c(N(CCOC)C(=O)COC(=O)c2ccccc2NCCO)c(=O)[nH]c1=O	n	8.91µM	n	n	x	n
S=C(NCc1cccnc1)NCc1cccnc1	n	n	n	x	n	n
COc1ccc(C(=O)O)cc1S(=O)(=O)NCc1ccccn1	u	n	70.8µM	x	n	n
S=c1[nH]nc(-c2ccco2)n1/N=C/c1c(Cl)cccc1Cl	u	0.4µM	n	x	n	n
Cc1cc2c(s1)c(C=O)c(C(=O)NCc1ccccc1F)n2C	x	n[12.7 µM]	n	n	x	x
O=C1C=C(c2ccccc2C(F)(F)F)C[C@@H](c2ccc3c(c2)OCO3)C1	n	n[0.501 µM]	n	n	x	n
COc1cc(/C=N/NC(=O)c2ccc(COc3ccccc3Cl)o2)cc(Br)c1O	u	n	u	n	n	n
O=C(CSc1nnc(CNC(=O)c2cccs2)o1)Nc1ccc(Br)cc1	n	n[0.501 µM]	n	x	n	n
COC(=O)c1ccc(Oc2nc3c(c(=O)n(C)c(=O)n3C)n2Cc2ccc(Cl)c(Cl)c2)cc1	n	n	n	x	x	n
COc1ccc(C(=O)NNC(=O)CSc2nc3c([nH]2)c(=O)n(C)c(=O)n3C)cc1	n	22.4µM	n	n	u	n
O=C(NC(=S)N(CC1CCC1)CC1CCCO1)c1cccc([N+](=O)[O-])c1 (stereo not drawn)	n	50µM	u	u	n	n
COC(=O)C1CCN(C(=O)CCC2CCCCC2)CC1	n	7.1µM	n	x	n	n
COc1ccc(NC(=S)NCCc2ccccc2)c(C)c1	n	x	n	x	n	n
CC1CCc2nc3ncn(Cc4ccc(Cl)cc4)c(=O)c3cc2C1 (stereo not drawn)	n	n	n	x	x	n
Cc1ccc2c(c1)NCCO2	50.1µM	u	x	n	n	n
COc1ccc(NC(=O)CCS(=O)(=O)c2ccc3c(c2)NC(=O)C(C)S3)cc1OC (stereo not drawn)	18µM	n	n	x	n	n
Cc1nn(S(=O)(=O)c2cccc([N+](=O)[O-])c2)c(C)c1S(=O)(=O)N1CCOCC1	79µM	n	n	x	n	n
COC(=O)C/C=C\[C@@H](C)[C@@H](/C=N\OC[C@@H](O)COCc1ccco1)NS(=O)(=O)c1ccc(C)cc1	x	x	x	x	n	x
COc1ccc(N(CC(=O)N2CCN(c3cccc(OC)c3)CC2)S(=O)(=O)c2c(C)noc2C)cc1	n	n	x	x	x	n
COc1cc(C(=O)N2CCN(c3ccccc3)CC2)c2ccccc2n1	n	x	x	x	x	n
CCOc1ccccc1NC(=O)CSc1nc2c([nH]c3ccccc32)c(=O)n1-c1ccccc1	n	n	n	x	x	n
O=C(O)CCCn1cc(NC(=O)c2ccc(Br)o2)cn1	n[11.4 µM]	n	n	n[11.4 µM]	n	n
COc1ccc(O)c(-c2cc(-c3cccs3)[nH]n2)c1	n[11.4 µM]	n	70.8µM	n	n	n
O=C(CCC(=O)N1CCOc2ccc(Cl)cc21)NCCCN1CCN(c2ccccc2F)CC1	n	89µM	u	n	n	n
Cc1onc(-c2c(F)cccc2Cl)c1C(=O)Nc1sc2c(c1C(N)=O)CCC2	n	50µM	n	x	n	n
COc1cccc(-c2nccc(NCc3ccccc3)n2)c1	x	n[0.501 µM]	x	x	n	x
Cc1cccc(-c2n[nH]c(=S)n2/N=C/c2ccco2)c1	7.94µM	x	n	n	n	n
c1ccc(OCCCCN2CCOCC2)cc1	n	n	n	x	n	n
Cc1n[nH]c(=S)n(NC(=O)CC(=O)Nn2c(=S)[nH]nc(C)c2=O)c1=O	79µM	n	40µM	u	n	n
CCNc1nc(NCC)nc(-n2cc(C(=O)c3cc(Cl)ccc3O)cn2)n1	u	x	x	x	x	n

Source: PubChem BioAssay
